What all share (design): species or system human, MV4-11 + K-562 + COLO205 + SK-N-BE2 + OVCAR-8
In one test the test system is AKT2. To be noted: read-out: apparent Kd, n = 1.
For the next test, the system named is AKT3. To be noted: read-out: apparent Kd; compound concentrations: 100 nM and 1000 nM (sheet 'Samples'), CATDS: 0.118826721397903; n = 1.
The next test relates to CDK17. To be noted: read-out: apparent Kd; compound concentrations: 100 nM and 1000 nM (sheet 'Samples'), CATDS: 8.1529480800730997E-2; n = 1.
The subject of a further test is CDK9. To be noted: read-out: apparent Kd; compound concentrations: 100 nM and 1000 nM (sheet 'Samples'), CATDS: 7.5399196753672404E-2; n = 1.
In the next test the test system is CSNK1A1. The note with it: read-out: apparent Kd; compound concentrations: 100 nM and 1000 nM (sheet 'Samples'), CATDS: 8.2829529423840004E-2; n = 1.
In the next test the test system is HCK. The note with it: read-out: apparent Kd; compound concentrations: 100 nM and 1000 nM (sheet 'Samples'), CATDS: 0.17397087448623899; n = 1.
A further test deals with ILK. The note with it: read-out: apparent Kd; compound concentrations: 100 nM and 1000 nM (sheet 'Samples'), CATDS: 8.7046948596417206E-2; n = 1.
A further test relates to MAP2K1. To be noted: read-out: apparent Kd, n = 1.
The subject of another test is NQO1. The note with it: read-out: apparent Kd, n = 1.
The subject of a further test is RIPK3. To be noted: read-out: apparent Kd; compound concentrations: 100 nM and 1000 nM (sheet 'Samples'), CATDS: 8.3707794531398802E-2; n = 1.
The subject of another test is TP53RK. To be noted: read-out: apparent Kd; compound concentrations: 100 nM and 1000 nM (sheet 'Samples'), CATDS: 8.4353152889517405E-2; n = 1.
A further test has as its system AKT1. To be noted: read-out: apparent Kd; compound concentrations:100 nM and 1000 nM (sheet 'Samples'); n = 1.
In a further test the test system is CDK16. To be noted: read-out: apparent Kd; compound concentrations:100 nM and 1000 nM (sheet 'Samples'); n = 1.
Another test has as its system CDK6. To be noted: read-out: apparent Kd; compound concentrations:100 nM and 1000 nM (sheet 'Samples'); n = 1.
A further test deals with GSK3A. The note with it: read-out: apparent Kd; compound concentrations:100 nM and 1000 nM (sheet 'Samples'); n = 1.
The test system of the next test is GSK3B. The note with it: read-out: apparent Kd; compound concentrations:100 nM and 1000 nM (sheet 'Samples'); n = 1.
In the next test the test system is MAP2K2. The note with it: read-out: apparent Kd; compound concentrations:100 nM and 1000 nM (sheet 'Samples'); n = 1.
The next test has as its system MAP3K1. The note with it: read-out: apparent Kd; compound concentrations:100 nM and 1000 nM (sheet 'Samples'); n = 1.
Another test deals with MYLK3. To be noted: read-out: apparent Kd; compound concentrations:100 nM and 1000 nM (sheet 'Samples'); n = 1.
A further test has as its system NLK. The note with it: read-out: apparent Kd; compound concentrations:100 nM and 1000 nM (sheet 'Samples'); n = 1.
Another test deals with STK11. To be noted: read-out: apparent Kd; compound concentrations:100 nM and 1000 nM (sheet 'Samples'); n = 1.
A further test has as its system STK26. The note with it: read-out: apparent Kd; compound concentrations:100 nM and 1000 nM (sheet 'Samples'); n = 1.
A further test deals with TGFBR2. The note with it: read-out: apparent Kd; compound concentrations:100 nM and 1000 nM (sheet 'Samples'); n = 1.
The next test concerns AGK. The note with it: read-out: apparent Kd; compound concentrations:100 nM and 1000 nM (sheet 'Samples'); n = 1.
Another test concerns CDKL5. To be noted: read-out: apparent Kd; compound concentrations:100 nM and 1000 nM (sheet 'Samples'); n = 1.
For another test, the system named is CLK1. To be noted: read-out: apparent Kd; compound concentrations:100 nM and 1000 nM (sheet 'Samples'); n = 1.
For a further test, the system named is CLK2. To be noted: read-out: apparent Kd; compound concentrations:100 nM and 1000 nM (sheet 'Samples'); n = 1.
Another test has as its system CLK4. To be noted: read-out: apparent Kd; compound concentrations:100 nM and 1000 nM (sheet 'Samples'); n = 1.
[1] abbreviates: compound concentrations:100 nM and 1000 nM (sheet 'Samples').

Like-named read-outs stand apart in the source and are kept apart here.

On to `Cl.N#CCc1ccc(Nc2nccc(Nc3ccc(Oc4ccccc4)cc3)n2)cc1` [GW639905A], for which the potency estimated from few doses was 1920 nM in the test with AKT2 (compound concentrations: 100 nM and 1000 nM (sheet 'Samples'), CATDS: 8.2827110731653497E-2); 954 nM in the test with AKT3; 1990 nM in the test on CDK17; 2420 nM in the test with CDK9; 1920 nM in the test with CSNK1A1; 532 nM in the test on HCK. The potency estimated from few doses was 1720 nM in the test on ILK; 1610 nM with MAP2K1 (compound concentrations: 100 nM and 1000 nM (sheet 'Samples'), CATDS: 8.98649962952279E-2); 1500 nM in the test on NQO1 (compound concentrations: 100 nM and 1000 nM (sheet 'Samples'), CATDS: 9.3069785012321701E-2); 1880 nM in the test with RIPK3; 1850 nM in the test with TP53RK.

As to `O=C(Nc1n[nH]c2nc(-c3cccc(O)c3)ccc12)C1CC1` [SB-711805], the potency estimated from few doses in the test on AKT1 was 1900 nM; in the test on AKT2 (setting [1]), 2070 nM; with CDK16 it was 2150 nM; in the test with CDK6 it was 1880 nM; with GSK3A, 147 nM; in the test on GSK3B, 223 nM. Besides, the potency estimated from few doses is 2170 nM in the test with MAP2K1 (setting [1]); 2290 nM in the test with MAP2K2; 1840 nM in the test on MAP3K1; 1310 nM in the test on MYLK3; 1150 nM in the test on NLK; 1330 nM in the test with NQO1 (setting [1]). The potency estimated from few doses is 2400 nM in the test with STK11, 2270 nM in the test on STK26 and 644 nM in the test with TGFBR2.

For the compound `COc1ccc2c(-c3ccnc(Nc4cccc(OC(F)(F)F)c4)n3)cnn2n1` [GW810372X], the potency estimated from few doses in the test with AGK is 2270 nM; with CDKL5 it was 1850 nM; with CLK1, 82.4 nM; in the test on CLK2, 20.2 nM; with CLK4, 120 nM.
